# Measurements as given in article PMC6792352, “Limited Chemical Structural Diversity Found to Modulate Thyroid Hormone Receptor in the Tox21 Chemical Library” (Environmental Health Perspectives, 2019).
# Where a name gives a salt, the structure may show the parent alone.
# System: thyroid hormone receptor (endogenous TRα and TRβ)
# Parameters: species or system GH3-TRE-Luc (rat pituitary); GH3-TRE-Luc luciferase reporter, antagonist mode against 1 nM T3, loss of signal, qHTS
# Conditions: read-out: Average AC50 (uM) GH3-TRE-Antag, antagonist mode, 1 nM T3, no GH3 cytotoxicity hit
row,SMILES,AC50 [µM]
1,CCN(CC)CCO[C@H]1CC[C@@]2(C)C(=CC[C@@H]3[C@@H]2CC[C@]2(C)C(=O)CC[C@@H]32)C1 [3beta-(2-Diethylaminoethoxy)androst-5-en-17-one hydrochloride],22.5
2,O=C(O)C(F)(F)C(F)(F)C(F)(F)C(F)(F)C(F)(F)C(F)(F)C(F)(F)C(F)(F)F [Perfluorononanoic acid],71.7
3,O=C(c1ccccc1)C1CCCCC1 [Cyclohexylphenylketone],69.7
4,COc1ccc2c(c1OC)CN1CCc3cc4c(cc3[C@@H]1C2)OCO4 [Canadine],> 20
5,CCO/N=C(\CC)C1=C(O)CC(c2c(C)cc(C)cc2C)CC1=O (stereo not drawn) [Tralkoxydim],> 90
6,CCC(=O)/C=C/c1ccc(OC)cc1 [1-(4-Methoxyphenyl)-1-pentene-3-one],79.8
7,CCN(CCCc1ccccc1)CCCc1ccccc1 [Alverine citrate],10.8
8,"O=c1cc(-c2ccccc2)oc2ccc3ccccc3c12 [5,6-Benzoflavone]",7.88
9,CO[C@H]1O[C@@H]2O[C@@]3(C)CC[C@H]4[C@H](C)CC[C@@H]([C@H]1C)[C@@]24OO3 [Artemether],> 50
